Counter-ions that a name gives are not always drawn. Activity calls are given as the source filed them.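 Rule for the calls: active = at least 20% inhibition of 6-phosphogluconate dehydrogenase activity; inactive = the rest.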 Where a SMILES comes first, the peptide text is derived from it. The star is where a group is joined. Tfa = O=C(C(F)(F)F)*
Each compound was assayed against 6-phosphogluconate dehydrogenase, decarboxylating (Homo sapiens) (UniProt P52209) (assay: 6PGD enzyme inhibitors, primary screen, biochemical, human, recombinant enzyme, NADPH absorbance (AID 1159550)). Conditions: recombinant 6PGD, NADPH absorbance 341 nm; at 10 µM; stronger effect = higher value.
Chain of 6-phosphogluconate dehydrogenase, decarboxylating (Homo sapiens) (P52209 whole entry, looked up): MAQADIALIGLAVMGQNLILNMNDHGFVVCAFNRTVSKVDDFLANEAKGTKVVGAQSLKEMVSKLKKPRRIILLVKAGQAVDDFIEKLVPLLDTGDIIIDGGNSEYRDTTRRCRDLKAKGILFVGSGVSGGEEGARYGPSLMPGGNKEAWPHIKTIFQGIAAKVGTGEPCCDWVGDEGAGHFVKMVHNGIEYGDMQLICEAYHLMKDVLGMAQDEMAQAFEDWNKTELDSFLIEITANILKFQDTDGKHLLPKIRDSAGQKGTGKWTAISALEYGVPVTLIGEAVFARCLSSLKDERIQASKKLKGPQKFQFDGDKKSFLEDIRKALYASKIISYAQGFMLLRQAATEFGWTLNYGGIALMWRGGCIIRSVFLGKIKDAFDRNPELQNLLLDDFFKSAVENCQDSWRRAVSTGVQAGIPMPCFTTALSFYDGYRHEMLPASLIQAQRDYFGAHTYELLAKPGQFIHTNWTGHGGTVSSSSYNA
In the case of `CC(=O)Oc1cc2c(c(C)c1OC(C)=O)CC1OC13[C@@]2(C)CC[C@@]1(C)C2C[C@](C)(C(=O)O)CC[C@]2(C)CC[C@]31C` (some centres undefined), the inhibition is reported as 2.26% (inactive). For `N[C@@H](C=O)[C@@H](O)[C@H](O)[C@H](O)CO`, the inhibition was -0.658% (inactive). With `CC(C)c1c(O)ccc2c1CCC1C(C)(CO)CCCC21C` (centres undefined) the inhibition was -0.0186% (inactive). For `CC(C)c1ccc2c(c1)CC[C@@]1(C)[C@](C)(C(N)=O)CCC[C@]21C`, the inhibition was 18% (inactive). `CC(=O)OC1C=C(C)C(COc2ccc3ccc(=O)oc3c2)C2(C)CCC(O)C(C)(C)C12` (centres undefined) was tested, and the inhibition was 9.19% (inactive). In the case of `C#CCCCCCCCCCCCC(=O)CC(O)COC(C)=O` (centres undefined), the inhibition is reported as -5.7% (inactive). In the case of `CC1(C)CCC2(C(=O)O)C(O)CC3(C)C(=CCC4C5(C)CCC(O)C(C)(C)C5CCC43C)C2C1` (centres undefined), the inhibition is reported as -10.1% (inactive). In the case of `CCC[C@H]1CC2=C(C[C@@H](CC)CC3=C1C(=O)OC3=O)C(=O)OC2=O`, the inhibition is reported as -4.81% (inactive). For `C=C[C@@H]1CN2CC[C@@H]1C[C@@H]2[C@@H](O)c1ccnc2ccc(OC)cc12`, the inhibition was 8.78% (inactive). With `CC(=O)Oc1ccc2c(c1)CC[C@@H]1[C@@H]2CC[C@]2(C)C(=O)CC[C@@H]12` the inhibition was -18% (inactive). In the case of `Cc1occc(=O)c1/C=C/O`, the inhibition is reported as 0.162% (inactive). `CC1=CCCC(C)=CCC(C)(C)C=CC1` was tested, and the inhibition was -0.753% (inactive). `C1CCN2CC3CC(CN4CCCCC34)C2C1` (centres undefined) was tested, and the inhibition was 12.3% (inactive). In the case of `CC1(C)C(=O)CC[C@@]2(C)C1C[C@@H](O)[C@@]1(C)C3=CC(=O)O[C@@H](c4ccoc4)[C@]3(C)CCC21` (some centres undefined), the inhibition is reported as -10.8% (inactive). With `CCOC(=O)C1(O)Oc2cc(OC)cc(OC)c2C(=O)C1c1ccccc1` (centres undefined) the inhibition was -4.01% (inactive). For `COc1ccc2c(=O)ccoc2c1`, the inhibition was -1.53% (inactive). In the case of `COC(=O)c1c(Cl)c(Cl)c(C(=O)OC)c(Cl)c1Cl`, the inhibition is reported as -11.1% (inactive). For `CC(=O)O[C@@H]1CC2C(C)(C)C(=O)CC[C@]2(C)C2CC[C@]3(C)C(=CC(=O)O[C@H]3c3ccoc3)[C@@]21C` (some centres undefined), the inhibition was 14.2% (inactive). For `CN[C@H]1[C@@H](O[C@@H]2[C@@H](O[C@H]3[C@H](O)[C@@H](O)[C@H](N=C(N)N)[C@@H](O)[C@@H]3N=C(N)N)O[C@H](C)[C@@]2(O)C=O)O[C@H](CO)[C@@H](O)[C@@H]1O`, the inhibition was 6.7% (inactive). In the case of `CC12CCC3c4ccc(O)cc4CCC3C1CCC2OC(=O)CCC1CCCC1` (centres undefined), the inhibition is reported as -3.96% (inactive). In the case of `C=C(C)C1Cc2c(ccc(C(=O)O)c2O)O1` (centres undefined), the inhibition is reported as -0.806% (inactive). In the case of `COc1c(Cl)c(C)c2c(c1Cl)OC(=O)c1c(C)c(Cl)c(OC)c(Cl)c1O2`, the inhibition is reported as -8.06% (inactive). For `CO[C@H]1/C=C/O[C@@]2(C)Oc3c(C)c(O)c4c(O)c(c(/C=N/N5CCN(C)CC5)c(O)c4c3C2=O)NC(=O)/C(C)=C/C=C/[C@H](C)[C@H](O)[C@@H](C)[C@@H](O)[C@@H](C)[C@H](OC(C)=O)[C@@H]1C`, the inhibition was 18.2% (inactive). In the case of `OC[C@@H](O)C(O)[C@H](O)CO`, the inhibition is reported as -0.48% (inactive). With `COC(=O)CCC(=O)O[C@H]1CCC2(C)C(CCC3C2C(=O)[C@@H](O)C2(C)C3CC3OC4(CCC(C)CO4)C(C)C32)C1` (some centres undefined) the inhibition was 4.65% (inactive). `N[C@@H](Cc1cnc[nH]1)C(=O)Nc1ccc2ccccc2c1` was tested, and the inhibition was -4.42% (inactive). `CC1(C)CCC2(C(=O)O)CCC3(C)C(=CCC4C5(C)CCC(O)C(C)(C)C5CCC43C)C2C1` (centres undefined) was tested, and the inhibition was 0.817% (inactive). With `COC(=O)c1cc(OC)c(=O)c2c(OC)c(OC)ccc2c1` the inhibition was 7.65% (inactive). `CC(=O)c1cc2c(cc1O)OC(C)(C)C=C2` was tested, and the inhibition was 16.8% (inactive). In the case of `CC(C)[C@H](NC(=O)[C@H](Cc1ccc(O)cc1)NC(=O)[C@@H](NC(=O)C(F)(F)F)C(C)C)C(=O)O` (Tfa-Val-Tyr-Val-OH), the inhibition is reported as -6.07% (inactive). In the case of `CC=C(C)C(=O)OC1C(OC(C)=O)[C@]2(CO)C(O)C[C@]3(C)C(=CCC4[C@@]5(C)CCC(OC6OC(C(=O)O)C(OC7OC(CO)C(O)C(O)C7O)C(O)C6OC6OC(CO)C(O)C(O)C6O)[C@](C)(CO)C5CC[C@]43C)C2CC1(C)C` (some centres undefined), the inhibition is reported as 10.9% (inactive). In the case of `CC(=O)O[C@@H]1CC2C(C)(C)C=CC(=O)[C@]2(C)C2CC[C@@]3(C)[C@H](c4ccoc4)OC(=O)C4OC43[C@@]21C` (some centres undefined), the inhibition is reported as -6.87% (inactive). In the case of `C/C=C(/C)C(=O)O[C@H]1Cc2c(ccc3ccc(=O)oc23)OC1(C)C`, the inhibition is reported as 9.34% (inactive). For `C[C@H]1[C@@H](O)O[C@@H]2OC3(C)CC[C@H]4[C@H](C)CC[C@@H]1[C@@]24OO3`, the inhibition was -22.8% (inactive). For `CC(C)C1COc2cc3oc(=O)ccc3cc2O1` (centres undefined), the inhibition was 3.83% (inactive). For `CS(C)(=O)=O`, the inhibition was 0.728% (inactive). `C[C@H](N)CO` was tested, and the inhibition was -0.518% (inactive). With `CCC1(C2OC(C3OC(O)(CO)C(C)CC3C)CC2C)CCC(C2(C)CCC3(CC(O)C(C)C(C(C)C(OC)C(C)C(=O)O)O3)O2)O1` (centres undefined) the inhibition was 3.18% (inactive). For `COc1ccc(-c2coc3cc(O)ccc3c2=O)c(OC)c1O`, the inhibition was 1.46% (inactive).

From PubChem BioAssay
